Source: PubChem BioAssay (National Center for Advancing Translational Sciences (NCATS))
Shown are actives, neighbours in structure and some others; about 7.3% of the full set was active somewhere.
SMN2 splice enh – qHTS Assay for Enhancers of SMN2 Splice Variant Expression | HEK293 SMN2-luciferase splicing reporter, luminescence, 30-36 h | Potency, µM (doses to about 46.1 µM), inactives show at the top dose activity change, positive = activation, actives largely listed as activators | 210,000 tested, 2.8% active | AID 1458, 2008; note: % of control where 0% means no effect; nearly all actives have a fitted effect of over 55% in size
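qHTS luciferase splicing reporter: luminescence rises when SMN2 exon 7 is included in transfected HEK293 cells. Compound exposure lasted 30-36 h at 37C, with 4.5 mM final sodium butyrate as control, followed by a ONE-Glo read.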
NPC1 promoter act – qHTS Assay for NPC1 Promoter Activators; Huh7 NPC1 promoter luciferase reporter, 24 h; Potency, µM (titrated, usually from 9.22 µM), without a hit: at the highest dose activation, actives largely listed as activators; 320,000 tested, 2.4% active; note: % of control where 0% means no effect; nearly all actives have a fitted effect of over 60% in size
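Cells: Huh7 expressing luciferase under the NPC1 promoter, 1500/well. Seeded 2 h, compound added, incubated 24 h at 37 °C. Luciferase reagent, 10 min ambient, then luminescence.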
p53 reactivator – qHTS assay for re-activators of p53 using a Luc reporter; H1299 p53-A138V BP100-luciferase reporter, luminescence, 24 h; Potency, µM (series often up to 92.2 µM), without a hit: top-dose activity change, positive = activation, actives largely listed as activators; 320,000 tested, 0.063% active; AID 504706, 2011; note: % of control where 0% means no effect; nearly all actives have a fitted effect of over 45% in size
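p53-null H1299 cells stably carrying temperature-sensitive p53-A138V and a BP100-luciferase reporter were pinned with compounds (4-point, 1:5 series) and held 24 hrs at 37 deg C. Luminescence was read 10 min after detection reagent.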
FLuc modulator – qHTS profiling assay for firefly luciferase inhibitor/activator using purifed enzyme and Km concentrations of substrates (counterscreen for miR-21 project); purified FLuc, Km substrates, luminescence inhibition; Luciferin 4-monooxygenase (Photinus pyralis), P08659; Potency, µM (highest dose often 57.5 µM), for inactives: top-dose activity change, negative = inhibition, actives largely listed as inhibitors; 360,000 tested, 6.9% active; AID 588342, 2011;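 note: plate controls were vehicle for no effect and reference inhibitor for full effect; nearly all actives have a fitted effect of over 55% in size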
Target sequence (P08659 whole entry, looked up): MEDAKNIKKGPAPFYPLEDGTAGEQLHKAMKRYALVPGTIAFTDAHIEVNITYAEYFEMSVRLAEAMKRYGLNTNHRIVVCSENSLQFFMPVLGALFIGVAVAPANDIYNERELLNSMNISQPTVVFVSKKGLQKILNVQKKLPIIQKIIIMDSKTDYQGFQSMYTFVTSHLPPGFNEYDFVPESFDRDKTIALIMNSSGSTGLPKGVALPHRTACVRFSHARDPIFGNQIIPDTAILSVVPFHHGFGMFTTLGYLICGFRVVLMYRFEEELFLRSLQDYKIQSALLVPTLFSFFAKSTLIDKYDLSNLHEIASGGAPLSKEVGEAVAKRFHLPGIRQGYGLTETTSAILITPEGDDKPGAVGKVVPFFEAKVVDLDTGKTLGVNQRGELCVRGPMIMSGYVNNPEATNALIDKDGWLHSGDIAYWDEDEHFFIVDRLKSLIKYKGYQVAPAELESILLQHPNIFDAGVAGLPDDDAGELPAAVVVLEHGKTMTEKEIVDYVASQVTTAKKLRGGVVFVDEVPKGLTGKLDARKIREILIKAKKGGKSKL
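Biochemical qHTS of compounds, final roughly 60 µM downward over six points, against 10 nM purified firefly luciferase using Km concentrations of substrates (10 uM D-luciferin, 10 uM ATP) in Tris acetate pH 7.5 buffer; luminescence output.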
ELG1 genotox – qHTS screen for small molecules that induce genotoxicity in human embryonic kidney (HEK293T) cells expressing luciferase-tagged ELG1; HEK293T ELG1-luciferase reporter, luminescence, 16 h; Potency, µM (doses to about 46 µM), without a hit: at the highest dose activity change, positive = activation, most hits filed as activators; 330,000 tested, 1.3% active; note: % of control where 0% means no effect; nearly all actives have a fitted effect of over 60% in size
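HEK293T cells expressing luciferase-tagged ELG1 were treated with compound or DMSO for 16 hr at 37°C. Luciferase activity was then read after 30 min with ONE-Glo at room temperature; rising signal flags genetic stress.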
Rab9 promoter act – qHTS Assay for Rab9 Promoter Activators; Huh7 Rab9 promoter-luciferase reporter, luminescence, 24 h; AID 485297, 2010; 320,000 tested, 2.8% active; Potency, µM (doses to about 9.22 µM), without a hit: at the top dose activation, negative = inhibition, actives largely listed as activators; note: % of control where 0% means no effect; nearly all actives have a fitted effect of over 60% in size
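Huh7 reporter line, Rab9 promoter upstream of luciferase. Compound exposure 24 h at 37 °C in reduced-serum medium with 10% FBS. Read-out: luminescence.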
* marks the source's active call; other numbers are inactive results; ? = inconclusive; · = no result shown; [ ] = dose if it differs, or a comment. Calls come from the whole dose curve; as a rule, active = well fitted curve in the direction sought with a large enough effect; inconclusive = small, poorly fitted or top-dose-only effect, or another doubt; inactive = no such curve, though single readings can be large; an effect the other way counts as inactive or inconclusive. Potency is the fitted concentration of half-maximal effect.

SMILES	SMN2 splice enh	NPC1 promoter act	p53 reactivator	FLuc modulator	ELG1 genotox	Rab9 promoter act
CC(C)c1ccc(N=C2N=C(N)c3ccccc32)cc1	·	-3%	?	0.48µM*	?	?
COc1ccc(-c2cc(-c3ccccc3)no2)cc1	·	0.5µM*	?	0.38µM*	?	0.4µM*
CCOC(=O)N1CCC(=NNc2nc3ccccc3s2)CC1	·	2.5µM*	9%	3.4µM*	?	4µM*
Cc1cc(C(=O)Cn2nnc3ccccc3c2=O)c(C)n1Cc1cccs1	0%	0.35µM*	51%	0.6µM*	2.6µM*	0.45µM*
NC(=O)c1c(NC(=O)c2ccccc2)sc2c1CCC2	·	2µM*	·	4.8µM*	5.8µM*	3.2µM*
Cc1c(-c2ccccc2)[nH]n2c(=O)c3c(nc12)CCCC3	11µM*	?	?	15µM*	?	?
COc1ccc(NC(=O)c2oc3ccccc3c2NC(=O)c2cc3ccccc3o2)cc1	-5%	·	·	?	·	·
NC(=O)C1CCN(C(=O)c2cc3c(s2)CCCC3)CC1	·	1.8µM*	6%	-14%	15%	1.4µM*
O=C1/C(=C/c2ccco2)CCc2ccccc21	?	4µM*	?	2.1µM*	7.3µM*	?
CCOc1cccc(/C=N/N=C/c2cccc(OCC)c2O)c1O	·	14%	9%	-11%	3%	12%
O=C1c2ccccc2S(=O)(=O)N1Cc1nc2ccccc2s1	-69%	?	-24%	19µM*	16%	-11%
Cn1c(/C(C#N)=C/c2ccc(C(F)(F)F)cc2)nc2ccccc21	-10%	·	·	6.7µM*	·	·
Cc1ccc(NC(=O)CCS(=O)(=O)c2ccc3c(c2)NC(=O)C(C)S3)nc1 (centres undefined)	·	2%	-1%	1%	-4%	0%
CCN1CCN(Cc2ccc(NC(=O)Nc3ccccc3Cl)cc2)CC1	?	4µM*	20µM*	6.7µM*	18µM*	3.5µM*
CCC(=O)N1CCc2cc(S(=O)(=O)CCC(=O)N3CCN(c4cccc(C)c4)C(C)C3)ccc21 (centres undefined)	-31%	·	·	-3%	·	·
Cc1cc2c(=O)oc(-c3ccccc3Br)nc2s1	·	0%	11%	7.6µM*	2%	-3%
COc1cc(C2c3cc4c(cc3C(OC3OC5COC(C)O[C@@H]5C(O)C3O)C3COC(=O)C23)OCO4)cc(OC)c1O (some centres undefined)	-58%	·	·	·	·	·
COc1ccccc1CNC(=O)COc1ccccc1C(=O)c1cnn(-c2ccccc2)c1	·	16%	?	9.5µM*	7%	17%
Cc1ccc(C=Nc2cccnc2N)cc1	?	-3%	?	6.7µM*	-2%	2%
Cc1ccc(C(=O)/C=C2\NCC(C)NC2=O)cc1 (centres undefined)	14%	0.32µM*	-10%	1.2µM*	?	0.32µM*
COc1cccc(CNC(=O)CSC2=Nc3ccccc3C3=NC(C(C)C)C(=O)N23)c1 (centres undefined)	·	·	·	1%	·	·
O=C(Nc1ccc(Oc2ccc(Cl)cc2)cc1)c1ncn[nH]1	-20%	0%	-2%	-3%	-3%	4%
Cc1cc(-n2c(C)cc(C(=O)COc3ccccc3[N+](=O)[O-])c2C)no1	8%	0%	1%	?	6%	-1%
COc1ccc(-c2nc(-c3ccc(Br)o3)no2)cc1	10µM*	0.63µM*	33%	0.95µM*	1.2µM*	0.45µM*
Cc1ccc(Cc2nc3ccccc3nc2SCC(=O)Nc2ccc3c(c2)OCO3)cc1	·	·	·	4%	·	·
SMILES	SMN2 splice enh	NPC1 promoter act	p53 reactivator	FLuc modulator	ELG1 genotox	Rab9 promoter act
Cc1cc(Br)cc(C)c1NC(=O)c1cnc2ccccn2c1=O	-8%	·	·	-2%	·	·
Cc1ccccc1NC(=O)c1cc2ccccn2n1	·	3.5µM*	8%	3.4µM*	?	1.4µM*
COc1ccc(C(C(C(=O)c2ccco2)N2CCOCC2)N2CCOCC2)cc1 (centres undefined)	-2%	0%	5%	13µM*	2%	-7%
COc1ccc(C(=O)N2CCCC(CCC(=O)NCc3ccccc3F)C2)c(OC)n1 (centres undefined)	·	-2%	7%	4%	-2%	-1%
COc1cccc(/C=C2\CCC(C3CCCC3)C2=O)c1OC (centres undefined)	·	2.8µM*	?	1.1µM*	?	4µM*
COc1cccc([C@@H]2Oc3ccc(OC)cc3[C@H](O)[C@H]2O)c1	10%	·	·	·	·	·
Oc1ccccc1/C=N/Nc1ccnc(SCc2ccccc2)n1	2%	-4%	-3%	1%	-1%	-41%
Cn1cc(/C=N/NC(=O)c2ccccc2O)c2ccccc21	·	?	-3%	4.8µM*	9%	26%
O=c1c2cc(Br)ccc2nc(-c2ccc(Cl)cc2)n1O	·	-1%	17%	0%	-11%	1%[1.84 µM]
COc1cc(NC(=O)Cn2c(C)cc(C)c(C#N)c2=O)cc(OC)c1	·	·	·	1%	·	·
CCc1ccc(OCC(=O)Nc2ccc(-c3nc4ccccc4o3)c(O)c2)cc1	?	2µM*	2%	10%	?	3.5µM*
O=C(CCN1CCN(CCO)CC1)Nc1ccc(C2CCCC2)cc1	-17%	-9%	9%	4%	2%	-3%
O=C(NCCCO)Nc1ccc2nc(-c3ccco3)c(-c3ccco3)nc2c1	-20%	0%	-14%	11µM*	2%	7%
N#CCSc1ccccc1NC(=O)COc1ccc(-c2nnco2)cc1	·	-3%	3%	-17%	-4%	-1%
O=C(Nn1c(O)c(C=C2N=c3ccccc3=N2)sc1=S)c1ccccc1	0%	0%	-2%	6µM*	6%	-4%
Cc1nc(C)c(C(=O)N/N=C/c2cn(C)c3ccccc23)s1	-4%	-3%	-3%	17µM*	1%	8%
O=C(CN1C(=O)COc2ccccc21)NCCc1ccc(Cl)cc1	·	·	·	-19%	·	·
CS(=O)(=O)c1ccc2nc(NC(=O)c3ccc(NS(=O)(=O)c4cccc([N+](=O)[O-])c4)cc3)sc2c1	·	-3%	7%	11µM*	-1%	11%
CCCn1cnc2cc(NCc3cccs3)ccc21	·	?	2%	19µM*	?	?
Cc1ccc(C(=O)NCC(c2ccco2)S(=O)(=O)c2ccccc2)cc1C (centres undefined)	·	·	·	-13%	·	·
O=C(NC1CC(=O)N(c2ccc(F)cc2)C1)c1ccc2c(c1)OCO2 (centres undefined)	·	·	·	2%	·	·
